“And” between values parts separate entries of the source, which are not always exact repeats. Identical values can stand only once. Records with an inconclusive call do not appear. Where a call stands in place of a potency, no number is given. More than one record can exist for a structure, and the calls need not agree. The source made the active and inactive calls. Unless noted, calls follow the shape of the dose curve; as a rule, active = well fitted curve in the direction sought with a large enough effect; inconclusive = small, poorly fitted or top-dose-only effect, or another doubt; inactive = no such curve, though single readings can be large; an effect the other way counts as inactive or inconclusive.

Results on 34 compounds are retold here after PubChem BioAssay (NCATS).

One experiment can be described thus: P-glycoprotein substrates identified in KB-3-1 adenocarcinoma cell line, qHTS therapeutic library screen (AID 1346986). Also: nearly all actives have a fitted effect of over 60% in size. The conditions noted are these: KB-3-1 parental cells viability, CellTiter-Glo, 72 h; series mostly up to 44.5 µM. A digest of the protocol: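 Viability by CellTiter-Glo after 72 h compound exposure at 37 degree C, 5% CO2. Cytotoxic call: curve class -1.1 to -2.4, maximum response >50%, AC50 < 10 uM, compared across KB-3-1 and P-gp-overexpressing KB-8-5-11.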
A general note: Quantitative high-throughput screening tests each substance at several concentrations.
For `CC1COc2c(N3CCN(C)CC3)c(F)cc3c(=O)c(C(=O)O)cn1c23` (stereo not given), the result was inactive.

As to `NCCc1cnc[nH]1`, the outcome was inactive. As for `CC(C)(C)C(=O)Oc1ccc(S(=O)(=O)Nc2ccccc2C(=O)NCC(=O)O)cc1`, the outcome was inactive.

Regarding `O=C(c1ccc(OCCN2CCCCC2)cc1)c1c(-c2ccc(O)cc2)sc2cc(O)ccc12`, the outcome was inactive.

Another experiment in a line: P-glycoprotein substrates identified in KB-8-5-11 adenocarcinoma cell line, qHTS therapeutic library screen (AID 1346987). Also: nearly all actives have a fitted effect of over 65% in size. Also: potency is read from the fitted curve at half-maximal effect. The conditions noted are these: KB-8-5-11 (P-gp overexpressing) viability, CellTiter-Glo, 72 h; series mostly up to 44.5 µM. The method, boiled down: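 In this qHTS, P-gp-rich KB-8-5-11 cells received library compounds across a concentration range. Viability was quantified by luminescence after 72 h at 37 degree C.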
As for `Cc1cnc(C(=O)NCCc2ccc(S(=O)(=O)NC(=O)NC3CCCCC3)cc2)cn1`, the Potency entry was “inactive”. Same read-out and setting: then `O=C(C1CCCCC1)N1CC(=O)N2CCc3ccccc3C2C1` (stereo not given), with “inactive”; and `NC12CC3CC(CC(C3)C1)C2`, with “inactive”; and `Nc1nc2c(ncn2COC(CO)CO)c(=O)[nH]1`, with “inactive and 16.6 µM (active)”. In the case of `C[C@H]1c2cccc(O)c2C(O)=C2C(=O)[C@]3(O)C(O)=C(C(N)=O)C(=O)[C@@H](N(C)C)[C@@H]3[C@@H](O)[C@@H]21`, the Potency result is “inactive”.

In the case of `CC1COc2c(N3CCN(C)CC3)c(F)cc3c(=O)c(C(=O)O)cn1c23` (stereo not given), the Potency entry is “inactive”. As for `NCCc1cnc[nH]1`, the Potency entry is “inactive”. Regarding `CC(C)(C)C(=O)Oc1ccc(S(=O)(=O)Nc2ccccc2C(=O)NCC(=O)O)cc1`, the Potency entry was “inactive”. With `NC(CO)C(=O)NNCc1ccc(O)c(O)c1O` (stereo not given), the Potency result is “inactive”. Turning to `CN(Cc1cnc2nc(N)nc(N)c2n1)c1ccc(C(=O)N[C@@H](CCC(=O)O)C(=O)O)cc1`, the Potency was 10.3 nM (active) and 37.2 nM (active).

Consider `CC1(CN2CCC(n3c(=O)[nH]c4ccccc43)CC2)OCc2ccccc2-n2cccc21` (stereo not given), for which the Potency entry is “inactive”. As to `OCCN1CCN(CCCN2c3ccccc3Sc3ccc(C(F)(F)F)cc32)CC1`, the Potency is 16.6 µM (active) and 18.4 µM (active). Turning to `CN1C(C(=O)Nc2ccccn2)=C(O)c2ccccc2S1(=O)=O`, the Potency result is “inactive”. Same read-out and setting: then `CCOC(=O)C(C)(C)Oc1ccc(Cl)cc1`, with “inactive”. `Cc1cc(C(C)(C)C)c(O)c(C)c1CC1=NCCN1`: the Potency entry was “inactive”. Regarding `CC(=O)OCC(CCn1cnc2cnc(N)nc21)COC(C)=O`, the Potency result is “inactive”.

In the case of `CCOC(=O)Nc1ccc(NCc2ccc(F)cc2)nc1N`, the Potency result is “inactive”. On the same count and under the same terms, then `Cc1cn([C@H]2C[C@H](N=[N+]=[N-])[C@@H](CO)O2)c(=O)[nH]c1=O`, with “inactive”; and `NC(=O)NO`, with “inactive and 1.66 µM (active)”; and `CN1C2CCC1CC(OC(=O)C(CO)c1ccccc1)C2` (stereo not given), with “inactive”. With `CCCCc1oc2ccccc2c1C(=O)c1cc(I)c(OCCN(CC)CC)c(I)c1`, the Potency entry is “inactive”. Take `COc1cc2nc(N(C)CCCNC(=O)C3CCCO3)nc(N)c2cc1OC` (stereo not given): the Potency entry is “inactive”. As for `COc1ccccc1OCCNCC(O)COc1cccc2[nH]c3ccccc3c12` (stereo not given), the Potency result is “inactive”. In the case of `CC(C)Cc1ccc(C(C)C(=O)O)cc1` (stereo not given), the Potency entry is “inactive”.

With `Cc1ccccc1N1C(=O)c2cc(S(N)(=O)=O)c(Cl)cc2NC1C` (stereo not given), the Potency entry was “inactive”. Consider `CN(C)c1nc(N(C)C)nc(N(C)C)n1`, for which the Potency entry is “inactive”. For the compound `CS(=O)(=O)Nc1ccc([N+](=O)[O-])cc1Oc1ccccc1`, the Potency result is “inactive”. Turning to `COc1cc2nc(N3CCN(C(=O)c4ccco4)CC3)nc(N)c2cc1OC`, the Potency result was “inactive”.

The nature of the next experiment: Natriuretic polypeptide receptor (hNpr1) antagonism - Pilot counterscreen GloSensor control cell line (AID 1347045; calls by dose curve). The conditions noted are these: HEK293 cGMP GloSensor cells, SNP-stimulated luminescence, 20 min; series mostly up to 38.3 µM. A digest of the protocol: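 HEK293 cGMP-sensor cells; 2% GloSensor reagent 2 h RT; LOPAC compounds in 1:5 titrations 30-50 min; 50 uM SNP 20 min; luminescence pre-read and post-read.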
In general terms: The purpose of a counterscreen is to sort out artefacts and off-target activity.
As to `CCCNCC(O)COc1ccccc1C(=O)CCc1ccccc1` (stereo not given), the Potency result was “inactive”. `O=C(C1CCCCC1)N1CC(=O)N2CCc3ccccc3C2C1` (stereo not given): the Potency entry was “inactive”. Turning to `NC12CC3CC(CC(C3)C1)C2`, the Potency entry was “inactive”. Same read-out and setting: then `Nc1nc2c(ncn2COC(CO)CO)c(=O)[nH]1`, with “inactive”; and `C[C@H]1c2cccc(O)c2C(O)=C2C(=O)[C@]3(O)C(O)=C(C(N)=O)C(=O)[C@@H](N(C)C)[C@@H]3[C@@H](O)[C@@H]21`, with “inactive”; and `NCCc1cnc[nH]1`, with “inactive”.

As to `CN1CCN(C2=Nc3cc(Cl)ccc3Nc3ccccc32)CC1`, the Potency entry was “inactive”. Regarding `NC(CO)C(=O)NNCc1ccc(O)c(O)c1O` (stereo not given), the Potency result is “inactive”.

In the case of `Fc1ccc([C@@H]2CCNC[C@H]2COc2ccc3c(c2)OCO3)cc1`, the Potency result is “inactive”. In the case of `CN1C(C(=O)Nc2ccccn2)=C(O)c2ccccc2S1(=O)=O`, the Potency entry is “inactive”. With `CCOC(=O)C(C)(C)Oc1ccc(Cl)cc1`, the Potency entry is “inactive”. On to `Cc1cc(C(C)(C)C)c(O)c(C)c1CC1=NCCN1`, for which the Potency result was “inactive”. On to `O=c1[nH]cc(F)c(=O)[nH]1`, for which the Potency result was “inactive”. Same read-out and setting: then `O=C(c1ccc(OCCN2CCCCC2)cc1)c1c(-c2ccc(O)cc2)sc2cc(O)ccc12`, with “inactive”; and `NC(=O)NO`, with “inactive”; and `CN1C2CCC1CC(OC(=O)C(CO)c1ccccc1)C2` (stereo not given), with “inactive”. Still for that read-out and setting: in the case of `CCCCc1oc2ccccc2c1C(=O)c1cc(I)c(OCCN(CC)CC)c(I)c1` it was “inactive”. Regarding `COc1ccccc1OCCNCC(O)COc1cccc2[nH]c3ccccc3c12` (stereo not given), the Potency result is “inactive”. As for `CC(C)Cc1ccc(C(C)C(=O)O)cc1` (stereo not given), the Potency entry is “inactive”. With `Cc1ccccc1N1C(=O)c2cc(S(N)(=O)=O)c(Cl)cc2NC1C` (stereo not given), the Potency entry was “inactive”. With `CN(C)c1nc(N(C)C)nc(N(C)C)n1`, the Potency entry was “inactive”.

Regarding `OCCN(CCO)c1nc(N2CCCCC2)c2nc(N(CCO)CCO)nc(N3CCCCC3)c2n1`, the Potency result was “inactive”.

Turning to `COc1cc2nc(N3CCN(C(=O)c4ccco4)CC3)nc(N)c2cc1OC`, the Potency entry is “inactive”.
